Assay [1] can be described thus: binders of probe aFSTL3 on microarray, primary screen, stem cell growth factor project, biochemical, small-molecule microarray, fluorescence 635/667 (AID 1064).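 Note: measures binding of the biotinylated anti-FSTL3 antibody to printed compounds.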 Conditions: higher = more signal.
Assay [2] in a line: binders from COS7 lysate, DM2A8 probe, primary screen, torsin A project, cell lysate, small-molecule microarray, fluorescence 635/667 (AID 1065). Conditions: higher = more signal, COS7 lysate expressing mutant human TOR1A.
A short description of assay [3]: binders of probe aFGF2 on microarray, primary screen, stem cell growth factor project, biochemical, small-molecule microarray, fluorescence 635/667 (AID 1067).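 Note: measures binding of biotinylated aFGF2 protein to printed compounds on slides; z-score merges feature fluorescence and signal-to-noise across triplicate slides.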 Conditions: higher = more signal.
Assay [4] can be described thus: binders of probe aFGF10 on microarray, primary screen, stem cell growth factor project, biochemical, small-molecule microarray, fluorescence 635/667 (AID 1071).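 Note: score merges 667 nm spot intensity and signal to noise from triplicate slides.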 Conditions: higher = more signal.
Assay [5] has as its target Neurogenic locus notch homolog protein 2 (Homo sapiens) (UniProt Q04721). The experiment in a line: Notch2 binders on small-molecule microarrays, primary screen, biochemical, small-molecule microarray, 635 nm fluorescence, stem cell growth factors (AID 1073). Conditions: Notch2 binding, higher = more signal.
Assay [6] has as its target Pro-neuregulin-1, membrane-bound isoform (Homo sapiens) (UniProt Q02297). The experiment in a line: NRG1 binders on small-molecule microarrays, primary screen, psychiatric disease protein project, biochemical, small-molecule microarray, fluorescence 635/667 (AID 1075).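 Note: score combines 667 nm spot fluorescence with signal to noise.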 Conditions: NRG1 binding, 635 nm fluorescence, higher = more signal.
Assay [7] concerns Neuregulin-1 EGF-like domain. The experiment in a line: binders of neuregulin-1 EGF-like domain, primary screen, biochemical, small-molecule microarray, 635 nm fluorescence (AID 1081).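 Note: binding of the protein to compounds printed on small-molecule microarray slides.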 Conditions: small-molecule microarray binding, higher = more signal.
The nature of assay [8]: FRG1 promoter luciferase signal modulators, primary screen, FRG1 inhibition for FSHD, cell-based, C2C12 myotubes, firefly/Renilla luciferase, luminescence (AID 1084). Conditions: higher = more signal, called active from +8 up or from −8 down.
Assay [9] can be described thus: binders of probe aFST on microarray, primary screen, stem cell growth factor project, biochemical, small-molecule microarray, fluorescence 635/667 (AID 1086).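 Note: score merges 667 nm fluorescence with signal-to-noise of each printed compound spot.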 Conditions: higher = more signal.
Assay [10] is described as follows: binders of probe aHhip on microarray, primary screen, stem cell growth factor project, biochemical, small-molecule microarray, fluorescence 635/667 (AID 1087).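 Note: score merges spot fluorescence at 667nm with spot signal to noise ratio.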 Conditions: higher = more signal.
The test system of assay [11] is PRMT1 (protein arginine N-methyltransferase 1). The experiment in a line: PRMT1 binders on small-molecule microarrays, primary screen, biochemical, small-molecule microarray, 635 nm fluorescence (AID 1088).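 Note: binding of Prmt1 protein to compounds spotted on small-molecule microarray slides.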 Conditions: small-molecule microarray binding, higher = more signal.
Assay [12] in a line: yeast growth modulation, basal conditions, primary screen, YJM789 clinical isolate, OD600, 24 h (AID 1089).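 Note: growth of clinical yeast isolate S. cerevisiae YJM 789 seeded 1000 cells per well; test concentration not given here.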 Conditions: S. cerevisiae YJM789 growth, higher = more signal, called active from +8 up or from −8 down.
A short description of assay [13]: fission yeast growth modulation, primary screen, strain 972, OD600, 24 h, no modulator (AID 1090).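 Note: basal condition with compound alone and no growth modifier present; test concentration not given here.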 Conditions: S. pombe 972 growth, higher = more signal, called active from +8 up or from −8 down.
Assay [14] in a line: S. cerevisiae growth modulation with rapamycin, primary screen, strain BY4716, OD600, 96 h (AID 1091). Note: test concentration not given here. Conditions: higher = more signal, called active from +8 up or from −8 down.
The target in assay [15] is Torsin-1A-interacting protein 2 (Homo sapiens) (UniProt Q8NFQ8). In words: LULL1 binders on small-molecule microarray, primary screen, cell lysate, human LULL1 lysate, 635/667 nm fluorescence (AID 1092).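 Note: probe is lysate of COS7 cells overexpressing human LULL1; score merges per-feature 667 nm fluorescence with signal-to-noise.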 Conditions: hLULL1 lysate binding, 635 nm fluorescence, higher = more signal.
Sequence of Torsin-1A-interacting protein 2 (Homo sapiens) (Q8NFQ8 whole entry, looked up): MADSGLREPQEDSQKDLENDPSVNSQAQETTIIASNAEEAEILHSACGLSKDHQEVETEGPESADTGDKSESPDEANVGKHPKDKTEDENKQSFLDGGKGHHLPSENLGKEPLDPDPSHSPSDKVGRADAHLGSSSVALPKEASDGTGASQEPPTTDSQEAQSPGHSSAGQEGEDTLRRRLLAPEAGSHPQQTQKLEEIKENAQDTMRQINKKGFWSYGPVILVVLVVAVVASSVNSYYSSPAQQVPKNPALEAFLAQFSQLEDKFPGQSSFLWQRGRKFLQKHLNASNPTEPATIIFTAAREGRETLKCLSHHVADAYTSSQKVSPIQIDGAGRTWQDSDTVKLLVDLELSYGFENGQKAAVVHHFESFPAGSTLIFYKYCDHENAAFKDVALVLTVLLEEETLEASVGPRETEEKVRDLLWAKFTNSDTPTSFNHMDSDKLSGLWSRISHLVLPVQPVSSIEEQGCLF
Assay [16] can be described thus: E. coli growth modulation, two-sided OD650, primary screen, E. coli filamentation project, strain DRC41, 24 h (AID 1093).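 Note: MC1000 strain lacking acrAB efflux and sulA so SOS filamentation is blocked; test concentration not given here.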 Conditions: OD650, 24 h, higher = more signal, called active from +8 up or from −8 down.
A short description of assay [17]: small-molecule microarray binders of probe aLefty2, primary screen, biochemical, biotinylated probe, 635/667 nm fluorescence (AID 1094).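 Note: score merges spot fluorescence near 667 nm with spot signal-to-noise ratio.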 Conditions: higher = more signal.
Assay [18] has as its system Noggin (protein binding on small-molecule microarray). In words: Noggin binders on small-molecule microarray, primary screen, biochemical, 635/667 nm fluorescence (AID 1095).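 Note: score merges 667 nm feature fluorescence with signal to noise over triplicate slides.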 Conditions: 635 nm fluorescence, higher = more signal.
The target in assay [19] is Neurogenic locus notch homolog protein 3 (Homo sapiens) (UniProt Q9UM47). The experiment in a line: NOTCH3 binders on small-molecule microarray, primary screen, biochemical, 635/667 nm fluorescence (AID 1096). Conditions: NOTCH3 binding, 635 nm fluorescence, higher = more signal.
Sequence of Neurogenic locus notch homolog protein 3 (Homo sapiens) (Q9UM47 whole entry, looked up): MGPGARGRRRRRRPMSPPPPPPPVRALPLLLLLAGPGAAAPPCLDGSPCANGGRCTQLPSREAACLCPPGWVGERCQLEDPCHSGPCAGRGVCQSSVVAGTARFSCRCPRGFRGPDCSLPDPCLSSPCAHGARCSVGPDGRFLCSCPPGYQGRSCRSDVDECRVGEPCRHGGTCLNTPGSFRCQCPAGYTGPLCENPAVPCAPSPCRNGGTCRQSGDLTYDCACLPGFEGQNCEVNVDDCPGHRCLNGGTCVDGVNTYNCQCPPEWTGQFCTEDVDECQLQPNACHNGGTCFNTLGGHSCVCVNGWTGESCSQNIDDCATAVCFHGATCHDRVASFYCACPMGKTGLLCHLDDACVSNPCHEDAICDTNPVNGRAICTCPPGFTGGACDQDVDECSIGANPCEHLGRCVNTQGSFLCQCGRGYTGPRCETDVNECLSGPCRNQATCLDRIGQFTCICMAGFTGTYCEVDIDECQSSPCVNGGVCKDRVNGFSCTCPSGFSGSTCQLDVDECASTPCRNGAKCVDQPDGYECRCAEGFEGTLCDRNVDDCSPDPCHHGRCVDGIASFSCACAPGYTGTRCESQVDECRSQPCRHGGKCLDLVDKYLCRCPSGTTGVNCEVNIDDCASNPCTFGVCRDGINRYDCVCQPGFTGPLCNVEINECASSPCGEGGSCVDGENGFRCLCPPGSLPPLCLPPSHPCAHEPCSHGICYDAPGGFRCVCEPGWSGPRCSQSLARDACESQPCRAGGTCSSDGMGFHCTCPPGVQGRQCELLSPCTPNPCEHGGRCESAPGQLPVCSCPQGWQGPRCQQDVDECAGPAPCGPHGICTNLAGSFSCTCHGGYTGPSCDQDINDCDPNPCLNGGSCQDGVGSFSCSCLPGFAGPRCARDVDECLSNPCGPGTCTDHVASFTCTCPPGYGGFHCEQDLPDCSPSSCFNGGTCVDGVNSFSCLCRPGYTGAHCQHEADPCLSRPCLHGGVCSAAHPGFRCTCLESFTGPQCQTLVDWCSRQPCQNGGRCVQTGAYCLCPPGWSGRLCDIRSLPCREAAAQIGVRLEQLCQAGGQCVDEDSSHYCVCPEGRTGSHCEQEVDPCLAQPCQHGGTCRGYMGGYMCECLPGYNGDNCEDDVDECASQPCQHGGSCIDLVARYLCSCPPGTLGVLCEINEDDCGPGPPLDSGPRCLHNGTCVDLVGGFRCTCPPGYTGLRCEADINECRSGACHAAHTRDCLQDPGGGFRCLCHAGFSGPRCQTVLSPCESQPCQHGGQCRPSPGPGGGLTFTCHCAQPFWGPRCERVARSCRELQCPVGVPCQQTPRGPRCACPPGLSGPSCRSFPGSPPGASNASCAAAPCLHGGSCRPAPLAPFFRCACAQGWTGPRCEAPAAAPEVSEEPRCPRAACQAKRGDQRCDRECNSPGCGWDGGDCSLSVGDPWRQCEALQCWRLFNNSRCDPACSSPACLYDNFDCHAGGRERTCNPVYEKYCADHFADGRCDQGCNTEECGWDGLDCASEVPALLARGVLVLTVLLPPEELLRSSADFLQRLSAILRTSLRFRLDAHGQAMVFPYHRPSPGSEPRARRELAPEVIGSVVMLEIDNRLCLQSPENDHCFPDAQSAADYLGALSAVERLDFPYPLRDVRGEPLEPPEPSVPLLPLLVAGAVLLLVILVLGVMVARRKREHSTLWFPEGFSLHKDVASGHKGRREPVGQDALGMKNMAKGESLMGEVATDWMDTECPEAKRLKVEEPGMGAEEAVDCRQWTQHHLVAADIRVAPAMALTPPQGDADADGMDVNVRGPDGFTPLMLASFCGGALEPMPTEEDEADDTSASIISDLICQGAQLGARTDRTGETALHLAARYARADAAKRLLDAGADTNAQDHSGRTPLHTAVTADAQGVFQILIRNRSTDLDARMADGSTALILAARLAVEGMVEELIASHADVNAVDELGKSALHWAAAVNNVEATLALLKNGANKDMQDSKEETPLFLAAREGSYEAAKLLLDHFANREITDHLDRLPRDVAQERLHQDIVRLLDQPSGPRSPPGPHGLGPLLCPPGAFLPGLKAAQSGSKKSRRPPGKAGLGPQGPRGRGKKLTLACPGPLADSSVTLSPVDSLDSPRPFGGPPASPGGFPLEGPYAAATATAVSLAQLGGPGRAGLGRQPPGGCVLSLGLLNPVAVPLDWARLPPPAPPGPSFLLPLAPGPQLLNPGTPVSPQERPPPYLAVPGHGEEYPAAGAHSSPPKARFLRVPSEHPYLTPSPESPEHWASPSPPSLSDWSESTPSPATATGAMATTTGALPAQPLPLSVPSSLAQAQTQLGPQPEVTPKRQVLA
Assay [20] can be described thus: small-molecule microarray binders of probe aEGFR, primary screen, biochemical, biotinylated probe, 635/667 nm fluorescence (AID 1097).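 Note: probe is a biotinylated anti-EGFR antibody binding compounds printed on slides; score combines fluorescence near 667 nm and signal to noise of each spot.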 Conditions: higher = more signal.

Calls of active or inactive are those of the source.

Sequence of Pro-neuregulin-1, membrane-bound isoform (Homo sapiens) (Q02297 whole entry, looked up, the tested form may be a part, canonical isoform): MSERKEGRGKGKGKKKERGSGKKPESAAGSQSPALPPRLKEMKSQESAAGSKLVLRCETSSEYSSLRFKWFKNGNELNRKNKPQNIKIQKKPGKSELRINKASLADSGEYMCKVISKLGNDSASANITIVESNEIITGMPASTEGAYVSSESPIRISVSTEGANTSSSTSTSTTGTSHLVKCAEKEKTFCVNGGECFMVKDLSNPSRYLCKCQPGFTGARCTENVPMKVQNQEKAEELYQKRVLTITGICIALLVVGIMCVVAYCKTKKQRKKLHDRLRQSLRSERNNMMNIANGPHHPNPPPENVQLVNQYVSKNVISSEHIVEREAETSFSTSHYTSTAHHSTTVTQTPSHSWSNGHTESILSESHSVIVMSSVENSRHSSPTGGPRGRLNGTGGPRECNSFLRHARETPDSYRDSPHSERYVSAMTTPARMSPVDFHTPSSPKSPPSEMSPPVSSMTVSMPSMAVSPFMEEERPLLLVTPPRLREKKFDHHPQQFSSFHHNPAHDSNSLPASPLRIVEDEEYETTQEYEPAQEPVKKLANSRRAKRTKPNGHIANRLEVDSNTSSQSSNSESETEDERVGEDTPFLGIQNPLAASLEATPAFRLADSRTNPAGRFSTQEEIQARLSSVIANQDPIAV

On to `CN(C)c1ccc(C(O)C2C=CC3C(=O)N(Cc4ccccc4)C(=O)C3N2n2cnnc2)cc1` (stereo not given), for which the composite z-score in assay [1] is 0.0652; in [2], 0.0666; in assay [3], -0.0303; in assay [4], 0.0521; in [5], 0.0282; in assay [6], -0.161. The composite z-score in [7] is -0.103; in assay [9], 0.198; in [10] it was 0.244; in assay [11], -0.765; in assay [15] it was 0.0442; in assay [17] it was 0.123. The composite z-score in assay [18] is 0.359; in assay [19], -0.139; in assay [20] it was -0.0649. Also, the z-score is -1.18 (inactive) in [8]; -1.24 (inactive) in assay [12]; 0.396 (inactive) in [13]; -0.528 (inactive) in assay [14]; 0.372 (inactive) in assay [16].

In the case of `COc1ccc([Si](C)(C)[C@@H]2[C@@H](CC(=O)N(CCO)Cc3ccccc3)O[C@]3(C(=O)N(Cc4ccc(N5C(=O)c6cccc7cccc5c67)cc4)c4ccccc43)[C@H]2C)cc1`, the composite z-score in [1] was -0.0031; in [2] it was 0.407; in assay [3] it was -0.0876; in assay [4] it was 0.181; in [5], 0.494; in [6] it was 0.933. For the same molecule, the composite z-score in [7] is 0.956; in assay [9], -0.0542; in assay [10], -0.353; in assay [11], 1.57; in assay [15], 1.63; in [17] it was -0.0785. In addition, the figures for the composite z-score in [18], in [19] and in assay [20] were 0.77, 0.223 and -0.116, respectively. Moreover, the z-score was -1.76 (inactive) in assay [8]; 0.655 (inactive) in [12]; 0.27 (inactive) in assay [13]; 3.51 (inactive) in [14]; 0.309 (inactive) in assay [16].

In the case of `CN(C)CCCNC(=O)[C@@]1(C)c2ccccc2C(=O)N(Cc2ccc(OC(F)(F)F)cc2)[C@H]1c1ccc(CO)cc1`, the composite z-score in assay [1] is 0.462; in [2] it was -0.674; in assay [3], -0.0587; in assay [4], -0.959; in assay [5], -0.538; in [6] it was 1.35. Moreover, the composite z-score is 0.161 in assay [7]; -0.329 in assay [9]; -0.435 in [10]; 1.21 in [11]; 1.53 in assay [15]; 0.0239 in assay [17]. Moreover, the composite z-score in assay [18] is -0.552; in [19] it was -0.0992; in assay [20] it was -0.229. The z-score was -2.46 (inactive) in [8]; -1.7 (inactive) in assay [12]; -1.93 (inactive) in assay [13]; -1.42 (inactive) in [14]; 0.649 (inactive) in assay [16].

As to `COC(=O)[C@@]1(Cc2ccc(F)cc2)[C@H]2c3cc(C(=O)N4CCCC4)n(CCc4ccccn4)c3C[C@H]2CN1C(=O)c1ccccc1`, the composite z-score in assay [1] is 0.319; in [2] it was -0.439; in [3], 0.165; in [4], 0.124; in [5], 1.43; in assay [6], 1.8. The composite z-score in assay [7] is 1.4; in [9] it was 0.858; in [10] it was -0.201; in assay [11], -0.63; in assay [15] it was 2.89; in assay [17], 0.181. In addition, the composite z-score in assay [18] was -0.701; in assay [19] it was 0.572; in [20], -0.164. Further, the z-score in [8] was 1.23 (inactive); in assay [12], -0.0526 (inactive); in assay [13], 0.804 (inactive); in assay [14] it was 0.414 (inactive); in assay [16] it was -0.223 (inactive).

For the molecule `COc1ccc(C(=O)Nc2ccc(CN3C(=O)[C@@]4(O[C@@H](CCn5cc(CCO)nn5)[C@H]([Si](C)(C)c5ccc(OC)cc5)[C@H]4C)c4ccccc43)cc2)cc1`, the composite z-score was -0.249 in [1]; 0.269 in assay [2]; -0.0613 in assay [3]; 0.462 in assay [4]; 0.534 in assay [5]; 0.587 in assay [6]. In addition, the composite z-score in assay [7] was 1.16; in assay [9], 0.859; in [10], -0.137; in assay [11], 1.34; in [15], 1.26; in assay [17], 0.0868. The composite z-score is 0.926 in assay [18], 1.11 in assay [19] and -0.0271 in assay [20]. Also, the z-score is -3.59 (inactive) in [8]; 0.704 (inactive) in [12]; -6.58 (inactive) in assay [13]; 0.377 (inactive) in assay [14]; -0.583 (inactive) in assay [16].

(Values after PubChem BioAssay.)
